Measurements from PubChem BioAssay (NCI).
Compounds without any hit were thinned out: in the full panel of roughly 79,000, 15% have a hit. Activity calls are given as the source filed them. No stated cut-off is given here; in the data, active means growth inhibition above about 70%; inactive means the rest.

What was measured:
[1] = NCI Yeast Anticancer Drug Screen. Data for the rad52 strain (AID 147);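 further: 0% = growth of vehicle-treated control cultures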; conditions: S. cerevisiae rad52 mutant growth inhibition, stronger effect = higher value
Method in brief: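 Screen used a yeast mutant impaired in DNA repair. After compound exposure, growth was measured. Values reflect inhibition compared with vehicle-treated cells.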

[2] = NCI Yeast Anticancer Drug Screen. Data for the wt1 strain (AID 149);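 further: 0% = growth of vehicle-treated wt1 cultures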; conditions: S. cerevisiae wt1 strain (SPY 50644) growth inhibition, stronger effect = higher value
Method in brief: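 wt1 strain grown with compound or vehicle; inhibition taken from the growth difference.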

[3] = NCI Yeast Anticancer Drug Screen. Data for the rad50EPP+ strain (AID 151);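 further: 0% = growth of vehicle-treated control cultures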; conditions: S. cerevisiae rad50 mutant strain, stronger effect = higher value
Method in brief: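 Exposing the rad50EPP+ strain to each compound, growth was compared with vehicle-only cultures to give inhibition.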

[4] = NCI Yeast Anticancer Drug Screen. Data for the mgt1 strain (AID 153); conditions: S. cerevisiae mgt1 mutant growth inhibition, stronger effect = higher value
Method in brief: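 Genetically defined yeast (mgt1) treated with compound; inhibition of growth expressed against vehicle-treated controls.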

[5] = NCI Yeast Anticancer Drug Screen. Data for the rad50 strain (AID 155);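 further: 0% = growth of vehicle-only cultures of the same strain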; conditions: S. cerevisiae rad50 strain growth inhibition, stronger effect = higher value
Method in brief: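 DNA repair mutant yeast, compound exposure, growth read-out; inhibition is taken relative to vehicle.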

[6] = NCI Yeast Anticancer Drug Screen. Data for the mec2-1 strain (AID 157); conditions: S. cerevisiae mec2-1 strain, stronger effect = higher value
Method in brief: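 Readout is yeast growth inhibition, normalised to vehicle-treated controls, in the mec2-1 strain exposed to compound.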

[7] = NCI Yeast Anticancer Drug Screen. Data for the rad14 strain (AID 159);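 further: 0% = growth of vehicle-treated control cultures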; conditions: S. cerevisiae rad14 strain growth inhibition, stronger effect = higher value
Method in brief: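 DNA repair-defective yeast, compound-exposed; % growth inhibition derived by comparison with vehicle-treated controls.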

[8] = NCI Yeast Anticancer Drug Screen. Data for the sgs1 mgt1 strain (AID 161);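 further: 0% = growth of cultures given vehicle only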; conditions: S. cerevisiae sgs1 mgt1 strain, stronger effect = higher value
Method in brief: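 This yeast growth screen uses a strain with defined DNA-repair lesions; compound-treated growth is compared with vehicle-treated growth.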

[9] = NCI Yeast Anticancer Drug Screen. Data for the CLN2oe strain (AID 163);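 further: 0% = growth of vehicle-only control cultures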; conditions: S. cerevisiae CLN2oe strain, stronger effect = higher value
Method in brief: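 Values reflect how much compound exposure reduced yeast growth, referenced to vehicle-exposed cells. Assay organism is a strain with a defined genetic change affecting cell-cycle control.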

[10] = NCI Yeast Anticancer Drug Screen. Data for the cln2 rad14 strain (AID 165);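 further: 0% = growth equal to vehicle treated cultures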; conditions: S. cerevisiae cln2 rad14 strain, stronger effect = higher value
Method in brief: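 Relative to vehicle controls, growth inhibition of compound-treated cln2 rad14 yeast was recorded.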

[11] = NCI Yeast Anticancer Drug Screen. Data for the bub3 strain (AID 167); conditions: S. cerevisiae bub3 mutant strain, stronger effect = higher value
Method in brief: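 In this screen, a yeast mutant lacking normal mitotic checkpoint function is challenged with compound. Relative growth versus vehicle gives the inhibition value.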

[12] = NCI Yeast Anticancer Drug Screen. Data for the wt2 strain (AID 169);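 further: 0% = growth of vehicle-treated yeast cultures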; conditions: S. cerevisiae wt2 strain growth inhibition, stronger effect = higher value
Method in brief: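 Values express reduction in yeast growth under compound treatment, referenced to vehicle-treated cells.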

[13] = NCI Yeast Anticancer Drug Screen. Data for the mlh1 strain (AID 171);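 further: 0% = growth of vehicle-treated control cultures of the same strain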; conditions: S. cerevisiae mlh1 strain growth inhibition, stronger effect = higher value
Method in brief: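 Steps: expose the defined-mutant yeast strain to compound; expose a parallel culture to vehicle; measure growth; express compound effect as inhibition relative to the vehicle culture.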

[14] = NCI Yeast Anticancer Drug Screen. Data for the sgs1 strain (AID 173);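 further: 0% = growth of vehicle-only control cultures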; conditions: S. cerevisiae sgs1 mutant, stronger effect = higher value
Method in brief: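 Treat defined-mutant yeast with compound; measure growth; calculate inhibition relative to vehicle-treated cells.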

[15] = NCI Yeast Anticancer Drug Screen. Data for the mlh1 rad18 strain (AID 175); conditions: S. cerevisiae mlh1 rad18 strain growth inhibition, stronger effect = higher value
Method in brief: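 Test agents were incubated with a yeast strain of defined genotype (DNA damage repair defect). Inhibition of growth was derived by comparison with vehicle-exposed cultures.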

[16] = NCI Yeast Anticancer Drug Screen. Data for the rad18 strain (AID 177); conditions: S. cerevisiae rad18 mutant growth inhibition, stronger effect = higher value
Method in brief: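 A genetically defined yeast mutant impaired in DNA damage repair was treated with test compounds, then its growth was measured against cultures receiving vehicle alone.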

[17] = at 5.0 µM (retest, dose inferred, filed as 0.5)
[18] = at 50.0 µM (retest, dose inferred, filed as 5.0)

Measured: growth inhibition

COc1ccc(C2c3cc4c(cc3OC(C)(O)C2C)OCO4)c(OC)c1 (stereo unspecified)
active: [1]; at 100.0 µM 96% | [2]; at 100.0 µM 83% | [4]; at 100.0 µM 89% | [5]; at 50.0 µM 95.5% | [5]; at 100.0 µM 98% | [6]; at 50.0 µM 94% | [6]; at 100.0 µM 94% | [7]; at 100.0 µM 98% | [8]; [18] 70% | [8]; at 50.0 µM 84.5% | [9]; at 100.0 µM 82% | [10]; at 50.0 µM 89.3% | [11]; at 100.0 µM 95% | [12]; at 100.0 µM 97% | [13]; at 100.0 µM 96% | [14]; at 100.0 µM 98% | [15]; [18] 81% | [15]; at 50.0 µM 93.5% | [16]; at 100.0 µM 97%
inactive: [1]; at 1.2 µM -1% | [1]; at 3.7 µM 1% | [1]; at 11.0 µM 3% | [1]; at 33.0 µM 10% | [2]; at 1.2 µM -1% | [2]; at 3.7 µM 3% | [2]; at 11.0 µM -2% | [2]; at 33.0 µM -2% | [3]; at 1.2 µM 6% | [3]; at 3.7 µM 7% | [3]; at 11.0 µM 12% | [3]; at 33.0 µM 7% | [3]; at 100.0 µM 4% | [4]; at 1.2 µM -5% | [4]; at 3.7 µM -6% | [4]; at 11.0 µM -4% | [4]; at 33.0 µM -2% | [5]; at 1.2 µM 0% | [5]; at 3.7 µM 1% | [5]; [17] 2% | [5]; at 11.0 µM 0% | [5]; at 33.0 µM 9% | [5]; [18] 66% | [6]; at 1.2 µM 3% | [6]; at 3.7 µM 8% | [6]; [17] 4% | [6]; at 11.0 µM 9% | [6]; at 33.0 µM 15% | [6]; [18] 63% | [7]; at 1.2 µM -3% | [7]; at 3.7 µM -4% | [7]; at 11.0 µM -4% | [7]; at 33.0 µM 1% | [8]; [17] 4% | [9]; at 1.2 µM -6% | [9]; at 3.7 µM -12% | [9]; at 11.0 µM -2% | [9]; at 33.0 µM 4% | [10]; [17] 5% | [10]; [18] 51% | [11]; at 1.2 µM -4% | [11]; at 3.7 µM -1% | [11]; [17] -4% | [11]; at 11.0 µM 1% | [11]; at 33.0 µM 6% | [11]; [18] 67% | [11]; at 50.0 µM 43% | [12]; at 1.2 µM -2% | [12]; at 3.7 µM 0% | [12]; at 11.0 µM -2% | [12]; at 33.0 µM 1% | [13]; at 1.2 µM 3% | [13]; at 3.7 µM 2% | [13]; at 11.0 µM 3% | [13]; at 33.0 µM 6% | [14]; at 1.2 µM 2% | [14]; at 3.7 µM 2% | [14]; at 11.0 µM 4% | [14]; at 33.0 µM 18% | [15]; [17] -6% | [16]; at 1.2 µM 1% | [16]; at 3.7 µM -2% | [16]; at 11.0 µM 1% | [16]; at 33.0 µM 15%

CSc1nc(=S)[nH]c2c1c(C)nn2-c1ccccc1
inactive: [1]; at 1.2 µM 11% | [1]; at 3.7 µM 18% | [1]; at 11.0 µM 12% | [1]; at 33.0 µM 11% | [1]; at 100.0 µM 41% | [2]; at 1.2 µM 11% | [2]; at 3.7 µM -2% | [2]; at 11.0 µM -1% | [2]; at 33.0 µM -4% | [2]; at 100.0 µM 1% | [3]; at 1.2 µM -17% | [3]; at 3.7 µM -16% | [3]; at 11.0 µM -24% | [3]; at 33.0 µM -10% | [3]; at 100.0 µM 14% | [4]; at 1.2 µM -19% | [4]; at 3.7 µM -15% | [4]; at 11.0 µM -3% | [4]; at 33.0 µM 7% | [4]; at 100.0 µM 35% | [5]; at 1.2 µM 12% | [5]; at 3.7 µM -1% | [5]; [17] 39% | [5]; at 11.0 µM 11% | [5]; at 33.0 µM 11% | [5]; at 50.0 µM 50.8% | [5]; at 100.0 µM 11% | [6]; at 1.2 µM 3% | [6]; at 3.7 µM -6% | [6]; [17] 16% | [6]; at 11.0 µM 1% | [6]; at 33.0 µM -1% | [6]; at 50.0 µM 45.8% | [6]; at 100.0 µM 3% | [7]; at 1.2 µM 9% | [7]; at 3.7 µM 18% | [7]; at 11.0 µM 28% | [7]; at 33.0 µM 23% | [7]; at 100.0 µM 34% | [8]; [17] 42% | [9]; at 1.2 µM -8% | [9]; at 3.7 µM 0% | [9]; at 11.0 µM -4% | [9]; at 33.0 µM 3% | [9]; at 100.0 µM -14% | [10]; [17] 3% | [10]; [18] 62% | [10]; at 50.0 µM 33.8% | [11]; at 1.2 µM -16% | [11]; at 3.7 µM -6% | [11]; [17] 39% | [11]; at 11.0 µM -15% | [11]; at 33.0 µM -17% | [11]; at 50.0 µM 64% | [11]; at 100.0 µM -14% | [12]; at 1.2 µM -14% | [12]; at 3.7 µM 3% | [12]; at 11.0 µM 5% | [12]; at 33.0 µM 12% | [12]; at 100.0 µM 27% | [13]; at 1.2 µM 11% | [13]; at 3.7 µM 9% | [13]; at 11.0 µM 32% | [13]; at 33.0 µM 21% | [13]; at 100.0 µM 41% | [14]; at 1.2 µM 7% | [14]; at 3.7 µM -1% | [14]; at 11.0 µM 9% | [14]; at 33.0 µM 16% | [14]; at 100.0 µM 39% | [15]; [17] 26% | [15]; at 50.0 µM 52.1% | [16]; at 1.2 µM 10% | [16]; at 3.7 µM -10% | [16]; at 11.0 µM 4% | [16]; at 33.0 µM -5% | [16]; at 100.0 µM 36%
active: [5]; [18] 91% | [6]; [18] 97% | [8]; [18] 98% | [8]; at 50.0 µM 72.1% | [11]; [18] 97% | [15]; [18] 84%
